Only some compounds are listed: those with a hit (about 0.51% of all), similar ones and a draw of the others.
Vif-APOBEC3F blk – qHTS for Inhibitors of Vif-A3F Interactions: qHTS. HeLa A3F-eYFP + Vif (tagged APOBEC3F with the HIV-1 protein that degrades it), YFP fluorescence increase. Potency, µM (highest dose often 46.1 µM), for the others: at the highest dose activity, negative = active. hit rate 0.2% among 390,000. AID 602313, 2012; also: % of control where 0% means no effect; nearly all actives have a fitted effect of over 65% in size
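HeLa cells stably expressing A3F-eYFP plus Vif, plated and incubated overnight at 37 deg C, then exposed to compounds overnight at 37 deg C. Blocked degradation read as raised yellow fluorescence (Ex 488/Em 500-530).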
Vif-A3G inh – qHTS for Inhibitors of Vif-A3G Interactions: qHTS; Potency, µM (series often up to 46.1 µM), for inactives: at the highest dose activity, negative = active, usual class: inhibitors; hit rate 0.076% among 410,000; HeLa A3G-eYFP + Vif (tagged APOBEC3G with the HIV-1 protein that degrades it), YFP fluorescence, overnight; also: % is scaled to controls: 0 for no effect and ±100 for the full control effect; nearly all actives have a fitted effect of over 60% in size
Target sequence (Q9HC16 whole entry, looked up): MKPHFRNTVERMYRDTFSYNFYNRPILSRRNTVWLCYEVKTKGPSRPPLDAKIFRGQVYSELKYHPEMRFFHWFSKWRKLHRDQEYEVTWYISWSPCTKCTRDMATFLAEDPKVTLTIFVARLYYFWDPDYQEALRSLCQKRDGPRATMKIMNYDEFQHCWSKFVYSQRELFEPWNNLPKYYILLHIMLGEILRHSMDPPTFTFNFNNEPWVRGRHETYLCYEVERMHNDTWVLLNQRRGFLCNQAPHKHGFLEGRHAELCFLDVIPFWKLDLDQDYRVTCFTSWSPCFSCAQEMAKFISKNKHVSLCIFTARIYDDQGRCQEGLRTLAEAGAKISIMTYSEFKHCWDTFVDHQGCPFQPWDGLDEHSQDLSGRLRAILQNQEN
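HeLa cells stably expressing Vif and C-terminally eYFP-tagged A3G, seeded overnight at 37 deg C, then exposed to compound by pintool overnight at 37 deg C. Rise in yellow fluorescence (Ex 488/Em 500-530, Acumen) marks blocked Vif-driven A3G degradation.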
Epigenetic reg – Quantitative High-Throughput Screen for Regulators of Epigenetic Control; murine LDR cells, GFP reporter derepression, 30 h; Potency, µM (series often up to 53.9 µM), for the others: top-dose GFP activation, hits mostly activators; hit rate 0.2% among 280,000; also: % of control where 0% means no effect; nearly all actives have a fitted effect of over 60% in size
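Murine LDR cells carrying a silenced, genomically integrated CMV-driven GFP reporter were exposed to compound for 30 hours at 37 C. After PBS washes, GFP-positive cells (20–120 um objects) were counted by laser-scanning microplate cytometry.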
PINK1 modulator – A Quantitative High throughput Screen to Identify Chemical Modulators of PINK1 Expression; hit rate 0.2% among 410,000; PINK1 immunofluorescence, high-content cytometry, 24 h; Potency, µM (highest dose often 76.6 µM), without a hit: at the highest dose activation (PINK1 increase), usual class: activators; AID 624263, 2012; active = well fitted activation curve with a large enough effect; inconclusive = small, poorly fitted or top-dose-only effect; cell line not stated here; also: % of control where 0% means no effect; nearly all actives have a fitted effect of over 65% in size
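Readout is PINK1 immunofluorescence, quantified alongside mitochondrial, cell and nuclear markers by laser-scanning microplate cytometry. Cells from a stable line were exposed to compound titrations (5 concentrations) for 24 hours, with CCCP controls.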
Active calls of the source: *; ? = inconclusive; . = no result shown; [ ] = remark or other dose. Unless noted, calls follow the shape of the dose curve; as a rule, active = well fitted curve in the direction sought with a large enough effect; inconclusive = small, poorly fitted or top-dose-only effect, or another doubt; inactive = no such curve, though single readings can be large; an effect the other way counts as inactive or inconclusive. Potency is read from the fitted curve at half-maximal effect.

SMILES	Vif-APOBEC3F blk	Vif-A3G inh	Epigenetic reg	PINK1 modulator
COc1cc(OC)cc(C(=O)NCC2Cc3cccc(-c4nc(C)cnc4C)c3O2)c1 (stereo unspecified)	.	.	.	0%
COc1ccc2c(c1)-c1nc(-n3ncc(C(=O)N(C)C(C)c4ccon4)c3C3CC3)ncc1CC2 (stereo unspecified)	.	.	.	2%
Cc1cc2nc(-c3ccc(SCC(=O)Nc4ccc(S(=O)(=O)N5CCCC5)cc4)nc3)[nH]c2cc1C	11µM*	-7%	7%	4%
Oc1ccccc1-c1nc(NCc2ccccc2)c2ccccc2n1	22µM*	-7%	.	2%
CC(C)c1nc(C(=O)N2CCOc3ccc(CN4CCN(c5ccccn5)CC4)cc3C2)cs1	.	.	.	-1%
Cc1ccccc1-n1cc(CNC(=O)CN2Cc3ccccc3OC(C)C2)cn1 (stereo unspecified)	.	.	.	1%
CC(=O)Nc1ccccc1-c1nc(CNC(=O)c2ccc(C)cc2)c(C)o1	.	.	.	0%
N#C/C(=C\N1CCN(Cc2ccc3c(c2)OCO3)CC1)c1nc2ccccc2s1	28µM*	?	?	?
O=C(O)C(c1ccccc1)N1C(=O)c2cccc3cccc(c23)C1=O (stereo unspecified)	2%	0%	.	1%
O=C(NC(=S)N1CCCCC1)C12CC3CC(CC(C3)C1)C2	3%	1%	-1%	-2%
CC1(C)CC(=O)C2=C(C1)OC(N)=C(C#N)C2c1ccccc1 (stereo unspecified)	0%	-5%	-3%	-1%[38.3 µM]
Cc1ccc2c(c1)N(C)/C(=C/c1cccc[n+]1C)S2	11µM*	?	.	?
CC(=O)[C@@H]1[C@@H]2C(=O)N(Cc3ccccc3)C(=O)[C@@H]2C2c3ccccc3C=CN21 (stereo partly specified)	-11%	-9%	1%	11µM*
Cc1cc2nc3c(=O)n(CCc4ccccc4)c(=O)[nH]c3nc2cc1N	6.3µM*	?	0%	17%
COc1ccccc1C1CN(Cc2cccc(C)n2)Cc2ccccc2O1 (stereo unspecified)	.	.	.	3%
CCc1nc2cc(C(=O)N3CCC[C@H]3C(=O)OC)cc(NC(=O)c3ccccc3OC)c2n1C	.	.	.	0%
O=C(NCCc1nnc2n1CCN(Cc1ccc(F)c(F)c1)CC2)c1ccoc1	.	.	.	2%
O=C(c1cnsn1)N1CCOc2ccc(C(O)C(c3ccccc3)c3ccccc3)cc2C1 (stereo unspecified)	.	.	.	2%
CN1CC=C2C(C#N)=C(N)C(C#N)(C#N)[C@H](c3ccoc3)[C@H]2C1	-1%	1%	-4%	40µM*
Cc1cc(Nc2ccc(C)c(Cl)c2)n2nc(-c3ccccc3)nc2n1	?	?	11µM*	?
CN(C)CCCN(C(=O)/C=C/c1cccs1)c1nc2ccc(F)cc2s1	11µM*	?	3%	-1%
CCC(NC(=O)Nc1nccs1)(C(F)(F)F)C(F)(F)F	-8%	-4%	1%	1%
O=C(CSc1c2c(nc3cc(Cl)ccc13)CCCC2)NCCCN1CCOCC1	4%	-20%	-2%	2%
COc1cc(C(=O)Nc2nnc(S(=O)(=O)N(C)c3ccccc3)s2)cc(OC)c1OC	0%	-4%	10µM*	0%
N=C1S/C(=C\c2ccc(-c3cccc(Cl)c3)o2)C(=O)N1c1nccs1	25µM*	-4%	?	9%
SMILES	Vif-APOBEC3F blk	Vif-A3G inh	Epigenetic reg	PINK1 modulator
N#Cc1ccsc1NC(=O)c1ccc(Cl)c([N+](=O)[O-])c1	-12%	4%	1%	32µM*
COc1cccc(/C=c2\s/c(=C/C(=O)c3ccc(C)cc3)[nH]c2=O)c1OC	?	-13%	-1%	?
CC(C)C(=O)NCC1CCC2(CCN(Cc3ccc(-c4ccccc4Cl)o3)CC2)O1 (stereo unspecified)	.	.	.	-1%
O=S(=O)(NCCNc1ncc(C(F)(F)F)cc1Cl)C(F)(F)F	2%	0%	-2%	40µM*
CO/N=C/C(c1ncc(C(F)(F)F)cc1Cl)S(=O)(=O)c1ccccc1 (stereo unspecified)	-5%	0%	.	2%
Nc1c(C(=O)Nc2nccs2)sc2nc(-c3cccs3)cc(C(F)(F)F)c12	?	8.9µM*	?	?
COc1ccc(-c2nc3cnc(Nc4cccc(OC)c4)nc3n(CCC#N)c2=O)cc1	.	.	.	45µM*
NC(=S)n1[nH]c(-c2ccc([N+](=O)[O-])cc2)c(N=Nc2cccc(Cl)c2)c1=O	-3%	-1%	-1%	13µM*
CCN(CC)C(=O)Cn1c(=O)n(CCc2ccccc2)c(=O)c2ccccc21	-14%	-4%	-1%	0%
COCc1c(C(=O)NC2CCCCCC2)cnn1-c1nccc(-c2cc(C)sc2C)n1	.	.	.	0%
O=C(Nc1ccc(Cl)cc1)Nc1nnc(-c2ccncc2)s1	-8%	0%	0%	7.9µM*
CCOc1ccc(NC(=O)/C(C#N)=C\c2ccc(N3CCCC3)c(C)c2)cc1	11µM*	?	.	?
Cc1onc(-c2c(F)cccc2Cl)c1C(=O)Nc1ccc(S(=O)(=O)N2CCOCC2)cc1	-3%	-2%	.	0%
CCN(CC)CCn1c(-c2ccccc2)csc1=Nc1ccccc1	3%	0%	-1%	28µM*
COc1ccc2c(c1)CCc1cnc(-n3ncc(C(=O)NCCCc4ccncc4)c3C)nc1-2	.	.	.	2%
Fc1ccc(CNc2nc(-c3ccc(Cl)cc3)cc(C(F)(F)F)n2)cc1	?	-4%	0%	40µM*
CCc1ccc(NC(=O)C(C)OC(=O)c2ccc(NS(=O)(=O)c3ccc(C)c([N+](=O)[O-])c3)cc2)cc1 (stereo unspecified)	-9%	-4%	-1%	45µM*
COCCn1c(C)cc(C2=NNC(=Nc3ccc(Cl)cc3Cl)SC2)c1C	-6%	5%	-1%	18%[38.3 µM]
O=C(NCc1ccccc1)c1cccc2c1C(=O)c1ccc(/C=C/c3ccccc3)cc1S2(=O)=O	10µM*	-30%	.	8%
CCN1/C(=C/c2cccc[n+]2C)Sc2ccc(OC)cc21	25µM*	?	.	25µM*
COc1cc(/C=C2\SC(=S)N(NC(=O)c3ccccc3O)C2=O)ccc1O	11µM*	-10%	.	1%
COc1ccc(OC)c(NC(=O)c2cc(-c3cc(C)cc(C)c3O)n[nH]2)c1	11µM*	0%	.	?
Cn1cc(C(=O)Nc2ccc(Cl)cc2)c(C(F)(F)F)n1	1%	2%	-1%	3%
CCOc1ccccc1C1CC(c2cccs2)=NN1S(C)(=O)=O (stereo unspecified)	32µM*	-27%	12%	10%
